In all, about 1,300 compounds went through this assay and about 380 (29%) were called active. About 37% were inconclusive and are not listed. Calls follow the shape of the dose curve; as a rule, active = well fitted inhibition curve with a large enough effect; inconclusive = small, poorly fitted or top-dose-only effect; inactive = flat fitted curve, though single readings scatter. The list shows a part of the results. Where a call stands in place of a potency, no number is given.
Potency is read from the fitted curve at half-maximal effect.

Thyrotropin receptor (Homo sapiens), sequence (P16473 whole entry, looked up): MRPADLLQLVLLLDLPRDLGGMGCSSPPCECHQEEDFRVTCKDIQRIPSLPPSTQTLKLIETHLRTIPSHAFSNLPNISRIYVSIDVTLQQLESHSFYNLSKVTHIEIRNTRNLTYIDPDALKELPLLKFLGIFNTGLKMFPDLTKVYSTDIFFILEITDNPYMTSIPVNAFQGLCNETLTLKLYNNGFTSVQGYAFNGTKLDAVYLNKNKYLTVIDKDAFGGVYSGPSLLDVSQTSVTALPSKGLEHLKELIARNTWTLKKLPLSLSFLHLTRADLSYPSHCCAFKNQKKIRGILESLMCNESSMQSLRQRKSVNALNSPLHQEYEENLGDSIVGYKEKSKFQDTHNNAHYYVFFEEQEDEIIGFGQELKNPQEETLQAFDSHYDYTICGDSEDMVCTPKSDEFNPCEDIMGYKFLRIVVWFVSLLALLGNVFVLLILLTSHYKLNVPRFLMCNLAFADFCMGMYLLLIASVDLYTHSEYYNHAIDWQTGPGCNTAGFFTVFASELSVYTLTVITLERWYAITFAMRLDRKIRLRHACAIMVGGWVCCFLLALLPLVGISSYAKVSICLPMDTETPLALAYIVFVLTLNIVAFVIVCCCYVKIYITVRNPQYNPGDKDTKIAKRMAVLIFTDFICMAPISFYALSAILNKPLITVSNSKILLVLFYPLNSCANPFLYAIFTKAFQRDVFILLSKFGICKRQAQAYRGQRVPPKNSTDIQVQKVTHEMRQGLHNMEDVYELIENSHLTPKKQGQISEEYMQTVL

This test has as its target Thyrotropin receptor (Homo sapiens) (UniProt P16473). In words: qHTS for antagonists of the Thyroid Stimulation Hormone Receptor: Hit Validation in Primary Screen. Also: nearly all actives have a fitted effect of over 80% in size. As to conditions: TSHR-expressing cells, cAMP antagonist mode; series mostly up to 58 µM. Summed up: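 Competitive HTRF detected cAMP in lysates of TSHR cells, read 30 minutes after antibody and d2 addition at room temperature. Before lysis, cells had 2 hours at 37 deg C with compound plus EC80 TSH, 4nM final.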
On the technique in general: qHTS replaces the single test concentration by a dilution series.
Regarding `O=C(NCCCN1CCOCC1)c1ccc2c(c1)N(Cc1ccc(Cl)cc1)C(=O)c1ccccc1S2=O` (stereo unspecified), the Potency entry is “inactive”.

As for `Cc1nc2ccccc2n1CCOc1ccccc1`, the Potency entry was “inactive”.

`Cc1cc(C(=O)NC2CCCc3c2cnn3-c2ccc(C(C)(C)C)cc2)nn1C` (stereo unspecified): the Potency is 30.1 µM (active).

As to `COc1ccc(NC(=O)CCNS(=O)(=O)c2ccc3c(c2)CC(C)N3C(C)=O)cc1` (stereo unspecified), the Potency entry is “inactive”.

For `CCOC(=O)c1c(NC(=O)CN2C(=O)NC(C)(c3ccc(OC(F)F)cc3)C2=O)sc(C)c1C` (stereo unspecified), the Potency entry is “inactive”.

For `Brc1ccc(-c2nnc(-c3cccc(Br)c3)o2)cc1`, the Potency entry was “inactive”.

As for `O=[N+]([O-])c1ccc(S(=O)(=O)c2ccccc2)nc1`, the Potency was 37.9 µM (active).

As for `O=C(NC(=S)Nc1ccccc1)c1cc(-c2ccccc2)nc2ccccc12`, the Potency result was “inactive”.

Turning to `COc1ccccc1CNC(=O)CSc1nc(N)c(C#N)c(-c2cccs2)c1C#N`, the Potency was 37.9 µM (active).

As to `CCN(CC)C(=O)Cn1c(=O)n(-c2ccccc2)c(=O)c2sccc21`, the Potency entry is “inactive”.

With `CNC(=S)n1cnc(N)n1`, the Potency result was “inactive”.

Take `O=C(Nc1cccc(S(=O)(=O)Nc2ccc(Cl)cc2)c1)c1ccc2c(c1)OCCO2`: the Potency is 16.9 µM (active).

For `O=C(Nc1ccncc1)Nc1cc(Cl)ccc1Cl`, the Potency entry was “inactive”.

Consider `O=C1c2cccnc2C(=O)N1Cc1ccc(S(=O)(=O)N2CCN(c3ccc(Cl)cc3)CC2)cc1`, for which the Potency result is “inactive”.

Turning to `CC(=O)N(C1=C(Cl)C(=O)c2ccccc2C1=O)C1CCCCC1`, the Potency was 30.1 µM (active).

Turning to `O=C1C(Nc2ccc(O)cc2)=C/C(=N/S(=O)(=O)c2cccs2)c2ccccc21`, the Potency was 30.1 µM (active).

Turning to `Clc1c(CSc2nc3ccccc3o2)nc2ccccn12`, the Potency was 23.9 µM (active).

As to `Cc1cc(C)n2nc(SCC(=O)Nc3ccccc3C)nc2n1`, the Potency result was “inactive”.

Consider `COc1ccc(-n2nc(C(=O)NCC(=O)Nc3cc(OC)c(OC)c(OC)c3)c3ccccc3c2=O)cc1OC`, for which the Potency entry is “inactive”.

For `CC[n+]1c(/C=C/c2ccc(N(C)C)cc2)ccc2ccccc21`, the Potency is 26.9 µM (active).

Turning to `Cc1cccc(NC(=O)CCN2CCN(C)CC2)c1`, the Potency entry was “inactive”.

Turning to `Cc1ccc(S(=O)(=O)/N=C2\C=C(Nc3cccc(C(=O)O)c3)C(=O)c3ccccc32)c(C)c1`, the Potency was 30.1 µM (active).

In the case of `Nc1ccccc1N=Cc1ccc(-c2cccc(Cl)c2)o1`, the Potency is 37.9 µM (active).

Consider `COc1cccc(OC)c1C(=O)Nc1sc2c(c1C#N)CCC2`, for which the Potency entry is “inactive”.

As to `Cc1ccc(OC(F)F)c(NC(=O)Nc2cccc(C(F)(F)F)c2)c1`, the Potency is 26.9 µM (active).

Take `CN(C)S(=O)(=O)Oc1cccc(C(=O)Nc2ccc(Cl)c(Cl)c2)c1`: the Potency was 26.9 µM (active).

Consider `COc1ccc(-c2nc(CS(=O)CC(=O)NCc3ccccc3)c(C)o2)cc1OC` (stereo unspecified), for which the Potency result is “inactive”.

In the case of `Cc1ccc(Nc2cc(C)nc3ccc(C)cc23)cc1`, the Potency result was “inactive”.

Regarding `COc1ccc(-n2c(SCC(=O)Nc3cc(C)on3)nc3c(c2=O)SCC3)cc1OC`, the Potency result is “inactive”.

`COc1ccc(CCNc2ncnc3sc(C)cc23)cc1OC`: the Potency was 19 µM (active).

For the molecule `CCCCCC/C(C)=C1/SC(=S)NC1=O`, the Potency was 30.1 µM (active).

Turning to `CSCCCNC(=O)c1ccc(OC2CCN(C(=O)c3cccnc3)CC2)cc1`, the Potency result is “inactive”.

With `COc1ccc(-c2csc(NC(=O)c3ccccc3NS(=O)(=O)c3ccc(C)cc3)n2)cc1`, the Potency is 3.38 µM (active).

In the case of `COc1ccc(C(C(=O)NC(C)(C)C)N(CCc2ccccc2)C(=O)CCC(=O)Nc2cc(C)on2)cc1` (stereo unspecified), the Potency entry is “inactive”.

Consider `Cc1ccc(/C=C/C(=O)Nc2ccc(Oc3ccccc3)cc2)o1`, for which the Potency is 23.9 µM (active).

As for `O=c1[nH]c(=O)c2nnc(N/N=C/c3ccccc3F)nc2[nH]1`, the Potency result is “inactive”.

As to `CCOc1ccc(-n2c(SCC(=O)NC(C)CC)nc3n[nH]c(C)c3c2=N)cc1` (stereo unspecified), the Potency entry is “inactive”.

On to `O=C(N=C1SC2CS(=O)(=O)CC2N1c1ccc(F)cc1)C1CC1` (stereo unspecified), for which the Potency entry is “inactive”.

`COc1cccc(/C=N/NC(=O)C(=O)N2CCCC2)c1O`: the Potency entry is “inactive”.

Consider `O=C(O)c1ccc(S(=O)(=O)/N=C2\C=C(Nc3ccccc3F)C(=O)c3ccccc32)cc1`, for which the Potency was 37.9 µM (active).

For `CC(C)(CNC(=O)C1c2ccccc2-c2ccccc21)N1CCOCC1`, the Potency entry is “inactive”.

`Cc1ccc(S(=O)(=O)N(CC(=O)NCc2ccccn2)c2ccc(Cl)cc2)cc1`: the Potency result is “inactive”.

Take `COc1ccc(CCNC(=O)c2cccc3c2C(=O)N(C2CCCCC2)C3)cc1OC`: the Potency result is “inactive”.

For `O=C(N/N=C/c1ccc[nH]1)c1sc2ccccc2c1Cl`, the Potency entry is “inactive”.

`CCOC(=O)C1C(c2cc(OC)c(OC)c(OC)c2)NC(=S)NC1(O)C(F)(F)F` (stereo unspecified): the Potency entry was “inactive”.

For `Cc1ccc(CN2C(=O)c3ccccc3Sc3ccc(C(=O)NCCN4CCOCC4)cc32)cc1`, the Potency result is “inactive”.

As for `COC(=O)c1cc(=O)n(-c2c(Cl)cc(C(F)(F)F)cc2Cl)[nH]1`, the Potency entry is “inactive”.

In the case of `COC(=O)[C@H]1[C@H]2C[C@@H]3c4[nH]c5cc(OC)ccc5c4CCN3C[C@H]2C[C@@H](OC(=O)/C=C/c2cc(OC)c(OC)c(OC)c2)[C@@H]1OC`, the Potency result is “inactive”.

For the molecule `CCOc1cc(S(=O)(=O)n2cnc(C)c2)ccc1Cl`, the Potency entry is “inactive”.

With `Cc1ccc(C(=O)N2c3ccccc3N(Cc3ccccc3)C(=O)C2(C)C)cc1`, the Potency was 16.9 µM (active).

As to `Cc1ccc2c(c1)[nH]c1c(N3CCN(Cc4ccccc4)CC3)ncnc12`, the Potency was 30.1 µM (active).

In the case of `COc1ccc(-c2c(C(F)(F)F)[nH]n3c(=O)cc(-c4ccccc4)nc23)cc1`, the Potency was 19 µM (active).

In the case of `CCOc1cc(NC(=O)C2CC2)c(OCC)cc1NC(=O)c1cccc(F)c1`, the Potency result was “inactive”.

Take `COc1ccc(/C=C/C(=O)Nc2nc(C)cc(C)n2)cc1OC`: the Potency result was “inactive”.

Turning to `O=S(=O)(Nc1ccc(O)c(Sc2nc3ccccc3s2)c1)c1cccc2ccccc12`, the Potency was 37.9 µM (active).

As for `Cc1ccc(NC(=O)Cn2nnc(C(=O)NCCc3ccccc3)c2N)c(C)c1`, the Potency result is “inactive”.

Turning to `Cc1nn(Cc2ccccc2)c(C)c1NC(=O)c1noc2c1CCc1ccccc1-2`, the Potency was 37.9 µM (active).

`CN(C)c1ccc(NC(=O)C2C3C=CC(C3)C2C(=O)O)cc1` (stereo unspecified): the Potency result is “inactive”.

For the molecule `COc1ccc(-c2sc3ccc(N4CCOCC4)cc3c2C#CCO)cc1`, the Potency was 19 µM (active).

For `O=C(Nc1ccc2oc(-c3ccccc3F)nc2c1)c1ccc2c(c1)OCCO2`, the Potency was 30.1 µM (active).

In the case of `Cc1ccccc1NC(=O)C1(C)Cc2ccccc2C(=O)O1` (stereo unspecified), the Potency result was “inactive”.

Turning to `COc1ccc2[nH]c3c(NCCC4=CCCCC4)ncnc3c2c1`, the Potency is 4.78 µM (active).

Regarding `O=C(Nc1ccc([N+](=O)[O-])cc1Cl)c1cc(Cl)ccc1O`, the Potency is 0.338 µM (active).

Regarding `O=c1nc(/C=C/c2ccccc2C(F)(F)F)cc(C(F)(F)F)[nH]1`, the Potency result is “inactive”.

Consider `COc1cc(C(C(=O)NCc2ccccc2)N(C(=O)c2snc(C(N)=O)c2N)C2CCCC2)cc(OC)c1OC` (stereo unspecified), for which the Potency entry was “inactive”.

For the molecule `OCCSc1nnc(Nc2ccccc2)s1`, the Potency entry was “inactive”.

Regarding `Cc1ccc(CS(=O)(=O)c2ncc(Cl)c(C(=O)Nc3nnc(C(C)C)s3)n2)cc1`, the Potency is 23.9 µM (active).

In the case of `Cc1ccc(S(=O)(=O)N(Cc2ccccc2)c2ccccc2C(=O)N2CCCCC2)cc1`, the Potency result is “inactive”.

Regarding `CCOC(=O)N1CCN(C(=O)c2ccc(NS(=O)(=O)c3ccc(C)cc3)cc2)CC1`, the Potency entry is “inactive”.

Consider `Cc1nc2ccc(C(=O)Nc3ccc4nc[nH]c4c3)cc2[nH]1`, for which the Potency result was “inactive”.

Take `CCN(CC)c1ccc2nc3ccccc3[n+](CC)c2c1`: the Potency is 13.5 µM (active).

On to `COc1ccc(-c2ccc(SCc3ccccn3)nn2)cc1OC`, for which the Potency result is “inactive”.

In the case of `COc1ccccc1C(=O)NCCC(=O)Nc1ccc(OC(F)(F)F)cc1`, the Potency entry is “inactive”.

Consider `Cc1cc(/C=C2\Sc3ccccc3N2C)cc(C)[n+]1CC1CCCO1` (stereo unspecified), for which the Potency was 30.1 µM (active).

For the molecule `COC(=O)c1sc(-c2ccc(C(C)(C)C)cc2)cc1NC(=O)/C=C/C(=O)O`, the Potency is 26.9 µM (active).

Regarding `O=C(O)c1ccc(NC2=C(Cl)C(=O)c3ccccc3C2=O)cc1`, the Potency was 30.1 µM (active).

As to `Cc1ccc(S(=O)(=O)/N=C2/NC(=O)/C(=C\c3cc(Br)cc(Br)c3O)S2)cc1`, the Potency is 15.1 µM (active).

`O=C1C=C(c2ccc(Cl)c(C(F)(F)F)c2)C[C@@H](c2ccc(F)cc2)C1`: the Potency entry was “inactive”.

Take `N#C/C(=N\Nc1ccc(Cl)c(Cl)c1)C(=O)C1CC1`: the Potency is 6.01 µM (active).

Consider `O=c1cc(C(F)(F)F)[nH]c2ccc(OC(F)(F)F)cc12`, for which the Potency is 9.53 µM (active).

Turning to `N/C(=N\OC(=O)Nc1ccccc1)c1cccc(C(F)(F)F)c1`, the Potency result is “inactive”.

As to `O=C(CNC(=O)c1ccco1)OCC(=O)c1ccccc1`, the Potency result was “inactive”.

Regarding `Cc1ccc(-c2cnc(C3CC3)o2)cc1S(=O)(=O)Nc1ccccc1`, the Potency is 30.1 µM (active).

As for `CN(C)c1nc(=S)nc(NCc2ccccc2)[nH]1`, the Potency entry is “inactive”.

`COc1ccc(S(=O)(=O)Nc2ccccc2C(=O)Nc2nc(-c3ccc(F)cc3)cs2)cc1OC`: the Potency was 3.38 µM (active).

Turning to `CC(C)Nc1nc(SC(C)C(=O)Nc2ccccc2)nc(N(C)C)n1` (stereo unspecified), the Potency result was “inactive”.

Turning to `CC1=C/C(=N\OS(=O)(=O)c2ccccc2)C(C)=CC1=O`, the Potency was 4.78 µM (active).

For `COc1cc(C(C)=O)ccc1OCC(=O)Nc1ccc(C)c(S(=O)(=O)N2CCCCCC2)c1`, the Potency was 19 µM (active).

Consider `O=C(CN1C(=O)NC2(CCCCCC2)C1=O)N1CCC(Cc2ccccc2)CC1`, for which the Potency is 21.3 µM (active).

Take `O=C(NCCS(=O)(=O)N1CCN(c2ccccc2)CC1)C1CC(=O)N(c2ccccc2)C1` (stereo unspecified): the Potency entry is “inactive”.

For the molecule `Cc1ccc(S(=O)(=O)N2CCCC(C(=O)NC3CCCC3)C2)cc1Cl` (stereo unspecified), the Potency result is “inactive”.

Regarding `COc1cc(C(=S)N2CCCC2)ccc1OCc1ccc(C)cc1`, the Potency result is “inactive”.

With `CCOC(=O)c1cccc(OCC(O)CNCCOc2ccccc2F)c1` (stereo unspecified), the Potency result is “inactive”.

`N#CC1=C(C2CC2)CC(c2ccccc2)C(C#N)=C1N` (stereo unspecified): the Potency entry is “inactive”.

Turning to `CC(=O)Nc1ccc(-c2csc(NC(=O)Nc3ccccc3)n2)cc1`, the Potency is 37.9 µM (active).

Turning to `CCC(=O)OCCNc1cc(Sc2nccn2C)c2nonc2c1[N+](=O)[O-]`, the Potency is 19 µM (active).

Source of the values: PubChem BioAssay AID602292 (National Center for Advancing Translational Sciences (NCATS), 2012).
